Assay results from PubChem BioAssay AID2734 (National Center for Advancing Translational Sciences (NCATS), 2010).
Records with an inconclusive call do not appear. The source made the active and inactive calls. Calls come from the whole dose curve; as a rule, active = well fitted inhibition curve with a large enough effect; inconclusive = small, poorly fitted or top-dose-only effect, or effect the other way; inactive = no such curve, though single readings can be large or run the other way.

Test: High Content Assay for Compounds that inhibit the Assembly of the Perinucleolar Compartment: DNA Intercalation/PicoGreen Displacement Assay
Conditions: fluorescence (intercalation counter-screen); series mostly up to 57.1 µM; activity change, negative = displacement: at the top concentration
From the text: High Content Assay for Compounds that inhibit the Assembly of the Perinucleolar Compartment
NIH Chemical Genomics Center [NCGC]
NIH Molecular Libraries Probe Centers Network [MLPCN]
Assay Submitter (PI): Sui Huang, Northwestern University, Feinberg School of Medicine, Cell and Molecular Biology, Chicago, Illinois.
The perinucleolar compartment (PNC) is a non-membrane-bound nuclear subdomain that is associated with but structurally distinct from the nucleolus. The PNC is a heritable trait, in which the number of PNCs per cell in daughter cells often mimics that of their mother cells. The PNC is heterogeneous in shape, is stable through interphase, disassembles during mitosis, and reassembles in early G1. The PNC is concentrated with newly synthesized RNA polymerase III (pol III) RNAs (MRP RNA, RNAse P H1 RNA, hY RNAs[hY1, 2, 5], Alu RNA, and SRP [7SL] RNA) and RNA binding proteins (nucleolin, PTB, CUG-BP, KSRP, Raver1, Raver2, and Rod).
Extensive in vitro studies have shown that the PNC is unique to tumor cells and preferentially forms in tumor cells derived from solid tissues. Examination of cancer cell lines from various origins and malignant capacities has shown that PNC prevalence correlates with the malignancy of tumors and has the potential to be developed as a pan-cancer prognostic marker.
Although the PNC is associated with a DNA locus and a handful of components have been identified, much remains to be investigated regarding the structure and function of the PNC and its mechanistic link to cancer. We have previously shown that PNC prevalence reduction is a valid strategy to identify compounds that can be used to study the structure and function of the PNC. It is necessary, however, to create a screening platform that is able to test a large number of compounds in an automated fashion. Here we report the development and robustness of an automated whole-cell phenotypic image-based screening assay that is capable of identifying such compounds.
Therefore, we conducted a DNA intercalation/displacement assay on the lead candidates in order to exclude compounds with this mechanism of action. PicoGreen is a DNA intercalator that becomes excitable at 488 nm and emits at 520 nm when bound to DNA. Compounds which displace the dye will decrease fluorescence intensity and were considered DNA intercalators/displacers. In order to rule out potential fluorescence artifacts, a measurement of compound plus DNA only was also calculated.
1. A supercoiled plasmid (pBR322) was diluted to 200 ng/ml in TE and 2 ul was dispensed into 1536 well black plates Multidrop Combi.(ThermoFisher).
2. Followup compounds dissolved in 100% DMSO were transferred using a pintool (23 nl).
3. Compounds were incubated in the presence of DNA for 30 minutes at room temperature.
4. A baseline signal was measured using an Envision PMT based plate reader using a 488 nm excitation filter and a 520 nm emission filter.
5. The PicoGreen dye (Invitrogen) was diluted in TE and 2 ul/well was dispensed to the 1536 well plate using a Multidrop Combi.
6. Plates were incubated at 37 C for 10 minutes prior to being read on the envision plate reader. 100 ng/ml of Propidium Iodide was used as the positive intercalation control.

Structure (SMILES)	activity change, negative = displacement	Potency
O=c1[nH]cnc2c1C(c1ccccc1[N+](=O)[O-])c1c(nc[nH]c1=O)O2	6.43% (inactive)	–
O=[N+]([O-])c1cc(/C=N/Nc2nc3ccccc3[nH]2)c(O)cc1O	–	22.4 µM (active)
CCN(CC)c1ccc(N=Cc2ccccc2[N+](=O)[O-])cc1	–	3.16 µM (active)
Nc1ccc2c(c1)C(=O)C(=O)c1ccccc1-2	–	12.6 µM (active)
COC(=O)c1ccc(CSc2ccccc2C)o1	8.83% (inactive)	–
O=C(Nc1ccc(NC(=O)C2CC2)cn1)c1ccccc1Cl	-4.55% (inactive)	–
O=C(Nc1cccnc1)c1cccs1	1.26% (inactive)	–
C/C(=N/OCO/N=C(/C)c1ccc(F)cc1)c1ccc(F)cc1	11.4% (inactive)	–
Nc1cccc(-c2nc3ccc(N)cc3s2)c1	-8.75% (inactive)	–
O=C1C(=Cc2cccs2)C(=O)c2ccccc21	-20.6% (inactive)	–
O=C1C(Nc2ccccc2)=C/C(=N/S(=O)(=O)c2cccs2)c2ccccc21	–	2.82 µM (active)
Cc1ccc(Cl)cc1N(CC(=O)N1CCCCCC1)S(C)(=O)=O	9.65% (inactive)	–
CCN(CC)C(=S)SSC(=S)N(CC)CC	36% (inactive)	–
Cc1cc(=O)[nH]c(N=N/C(=N/Nc2ccccc2C)c2ccccc2)n1	–	2 µM (active)
CCOC(=O)c1c(NC(=O)c2c(-c3ccccc3)noc2C)sc(C)c1-c1ccccc1	11.5% (inactive)	–
Cc1ccccc1C(=O)NNC(=S)Nc1cccc(C(F)(F)F)c1	6.92% (inactive)	–
Cc1ccc(NC2=C/C(=N/S(=O)(=O)c3cccs3)c3ccccc3C2=O)cc1	–	3.55 µM (active)
CC(/C=C/c1ccccc1)=N/NC(=O)c1cc([N+](=O)[O-])cc([N+](=O)[O-])c1	-6.33% (inactive)	–
O=C1C(=O)c2ccc(-c3ccccc3)cc2-c2ccccc21	–	4.47 µM (active)
CCCNC1=C(N(C(C)=O)c2cccc(F)c2)C(=O)c2ccccc2C1=O	-5.87% (inactive)	–
CSc1nnc2c3ccccc3n(CCc3ccccc3)c2n1	27.3% (inactive)	–
CSc1nc(-c2ccc(C)cc2)nc(C(Cl)Cl)n1	47.4% (inactive)	–
CC(=O)Nc1ccc(S(=O)(=O)Oc2ccc3c(c2)C(C)=CC(C)(C)N3)cc1	-2.67% (inactive)	–
CC(=O)/C(C#N)=C1\NC(=O)C(Cc2ccc(C)c(C)c2)S1 (configuration not stated)	13.5% (inactive)	–
Cc1cc(C)c(S(=O)(=O)/N=C2/C=C(Sc3ncn[nH]3)C(=O)c3ccccc32)cc1C	–	12.6 µM (active)
CCOC(=O)CSc1nc2c(sc3ccc([N+](=O)[O-])cc32)c(=O)n1Cc1ccco1	24.2% (inactive)	–
CCOC(=O)NC1(Nc2ccc(C)cc2)Oc2ccccc2O1	11.9% (inactive)	–
